According to PubChem BioAssay (NCATS):
Results filed as inconclusive are left out. Where a call stands in place of a potency, no number is given. Active and inactive are the calls of the source. Unless noted, the call rests on the fitted dose curve; in most records, active means well fitted curve in the direction sought with a large enough effect; inconclusive means small, poorly fitted or top-dose-only effect, or another doubt; inactive means no such curve, though single readings can be large; an effect the other way counts as inactive or inconclusive.

Assays:
[1] = biological target: Aldehyde dehydrogenase, mitochondrial (Homo sapiens) (UniProt P05091); assay: qHTS for Inhibitors of the Aldehyde Dehydrogenase Family (ALDH2) Confirmatory screens (AID 2061303; active means well fitted inhibition curve with a large enough effect; title and protocol of this record describe different tests; further: nearly all actives have a fitted effect of over 45% in size; further: potency means the concentration at half of the fitted maximal effect); conditions: ALDH inhibition qHTS; series mostly up to 45.4 µM
[2] = qHTS for Inhibitors of the Aldehyde Dehydrogenase Family (ALDH1A2, ALDH1A3, ALDH2, ALDH3A1) (AID 2061307); conditions: ALDH inhibition qHTS; series mostly up to 50.3 µM; further: nearly all actives have a fitted effect of over 50% in size; on potency: test system not described further here; potency means the concentration at half of the fitted maximal effect
[3] = biological target: Aldehyde dehydrogenase, mitochondrial (Homo sapiens) (UniProt P05091); assay: qHTS for Inhibitors of the Aldehyde Dehydrogenase Family (ALDH2) Primary screen (AID 2061308); conditions: ALDH2 enzyme inhibition qHTS, 1536-well; series mostly up to 56 µM; further: nearly all actives have a fitted effect of over 55% in size
[4] = biological target: Retinaldehyde dehydrogenase 3 (Homo sapiens) (UniProt P47895); assay: qHTS for Inhibitors of the Aldehyde Dehydrogenase Family (ALDH1A3) Confirmatory screens (AID 2061311); conditions: ALDH inhibition qHTS; series mostly up to 46 µM; further: nearly all actives have a fitted effect of over 60% in size; further: potency means the concentration at half of the fitted maximal effect
[5] = biological target: Retinaldehyde dehydrogenase 3 (Homo sapiens) (UniProt P47895); assay: qHTS for Inhibitors of the Aldehyde Dehydrogenase Family (ALDH1A3) Primary screen (AID 2061315); conditions: ALDH inhibition qHTS; series mostly up to 56 µM; further: potency means the concentration at half of the fitted maximal effect
[6] = biological target: Aldehyde dehydrogenase 1A1 (Homo sapiens) (UniProt P00352); assay: qHTS for Inhibitors of the Aldehyde Dehydrogenase Family (ALDH1A1) Confirmatory screens (AID 2061316); conditions: ALDH inhibition qHTS; series mostly up to 47.3 µM; further: nearly all actives have a fitted effect of over 65% in size; further: potency means the concentration at half of the fitted maximal effect
[7] = biological target: Retinal dehydrogenase 2 (Homo sapiens) (UniProt O94788); assay: qHTS for Inhibitors of the Aldehyde Dehydrogenase Family (ALDH1A2) Confirmation screens (AID 2061314); conditions: ALDH1A2 enzyme inhibition qHTS confirmation; series mostly up to 45.9 µM; further: nearly all actives have a fitted effect of over 65% in size; further: potency means the concentration at half of the fitted maximal effect

| Compound | Potency [1] | Potency [2] | Potency [3] | Potency [4] | Potency [5] | Potency [6] | Potency [7] |
| --- | --- | --- | --- | --- | --- | --- | --- |
| COc1ccc(C2Nc3ccccc3C(=O)N2Cc2cccc(C(F)(F)F)c2)cc1COc1ccc(NC(C)=O)cc1 (configuration not stated) | 11.2 µM (active) | 4 µM (active) | inactive | 10 µM (active) | inactive |  |  |
| Cc1cccc(C[C@H](C(=O)O)N2C(=O)c3ccc(C(=O)O)cc3C2=O)c1 | inactive | inactive | inactive | inactive | inactive | inactive |  |
| CNc1oc(-c2cccc(-c3ccccc3)c2)nc1C#N | 15.8 µM (active) | 17.8 µM (active) | inactive | 25.1 µM (active) | inactive | inactive |  |
| COc1ccc(C2=Nn3c(nnc3-c3ccccc3C)SC2)cc1 | inactive | inactive | inactive | inactive | inactive |  |  |
| CN(Cc1ccco1)c1ncnc2ccc(-c3cccnc3)cc12 | inactive | inactive | inactive | 7.98 µM (active) | inactive | 11.3 µM (active) |  |
| Oc1cccc2cc(C3CC3)cnc12 | inactive | 0.634 µM (active) | inactive | 31.6 µM (active) | inactive |  |  |
| N#Cc1c(-c2ccc(F)cc2)no[n+]1[O-] | inactive | 12.7 µM (active) | inactive | inactive | inactive |  |  |
| N=c1c2c(ncn1-c1ccccc1)Oc1ccc3ccccc3c1C2c1ccc2c(c1)CCO2 (configuration not stated) | 14.1 µM (active) | 7.08 µM (active) | inactive | 15.8 µM (active) | inactive | 31.6 µM (active) |  |
| O=C(Nc1ccc2c(c1)CCC2)Nc1nnc(-c2ccncc2)s1 | inactive | inactive | inactive | inactive | inactive |  |  |
| O=C(NC1CCCc2c1cnn2-c1ccc(F)cc1F)c1ccc(C(=O)c2ccccc2)cc1 (configuration not stated) | inactive | inactive | inactive | inactive | inactive |  |  |
| CN(C)CCCNc1ncnc2ccc(-c3ccc4c(c3)OCO4)cc12 | inactive | inactive | inactive | inactive | inactive | inactive |  |
| N#Cc1nc(Nc2cccc(Br)c2)nc(NC2CCCC2)n1 | inactive | 10.1 µM (active) | inactive | inactive | inactive |  |  |
| COc1ccc(C2Nc3ccccc3C(=O)N2Cc2ccc(C(F)(F)F)cc2)cc1COc1ccc(NC(C)=O)cc1 (configuration not stated) | 0.447 µM (active) | 3.57 µM (active) | inactive | 2.51 µM (active) | inactive | 22.5 µM (active) |  |
| O=c1c2ccccc2nc2sc(Nc3cccc(N4CCNCC4)c3)nn12 | inactive | inactive | inactive |  | inactive | 12.7 µM (active) | 10.1 µM (active) |
| COc1ccc(C2Nc3ccccc3C(=O)N2Cc2ccccc2)cc1COc1ccc(C(N)=O)cc1 (configuration not stated) | 5.62 µM (active) | 2.83 µM (active) | inactive |  | inactive |  | 14.1 µM (active) |
| Cc1cc2c(s1)c(C=O)c(C(=O)NCc1ccccc1F)n2C | inactive | 1.27 µM (active) | inactive |  | inactive |  | inactive |
| Cc1cc(C)cc(C(=O)NOCCCCCC(=O)NO)c1 | inactive | inactive | inactive |  | 6.31 µM (active) |  | inactive |
| O=C(OCC1=C[C@@H](O)[C@@H]2C=CO[C@@H](O[C@@H]3O[C@H](CO)[C@@H](O)[C@H](O)[C@H]3O)[C@H]12)c1ccc(O)cc1 | inactive | inactive | inactive |  | inactive |  | inactive |
| Cc1cccc(-n2cnc3cc(C(=O)N4CCCC(C)(C)C4)ccc32)c1 | inactive | inactive | inactive |  | inactive |  | inactive |
| CCN(CC)c1cc2c(cc1S(=O)(=O)Nc1ccc(C)c(C)c1)CCC(=O)N2 | inactive | inactive | inactive |  | inactive |  | inactive |
| Cc1cccc(-n2cnc3cc(C(=O)N4CCC(Br)CC4)ccc32)c1 | inactive | inactive | inactive |  | inactive |  | inactive |
| O=C(c1ccccc1)N1CCN(c2nc(-c3ccc(Br)cc3)cs2)CC1 | 15.8 µM (active) | 15.8 µM (active) | inactive |  | inactive |  | inactive |
| O=C(Nc1ccc(Cl)c(Cl)c1)Nc1nnc(NC2CCNCC2)s1 | inactive | inactive | inactive | 11.3 µM (active) |  | inactive |  |
| O=C(NCCc1nc2ccccc2n1CCOc1cccc(Br)c1)C1CCCCC1 | inactive | inactive | inactive |  | inactive |  | inactive |
| O=C(Nc1ccc2ccccc2c1)Nc1nnc(-c2cccnc2)s1 | inactive | inactive | inactive |  | inactive |  | 12.7 µM (active) |
| CC(=O)N1CCN(C(=S)Nc2cc(C)ccn2)CC1 | inactive | inactive | inactive |  | inactive |  | inactive |
